According to PubChem BioAssay (NCI):
About 79,000 compounds went through this panel and 15% of them were active in at least one assay; those are over-represented in the sample as a whole. The source made the active and inactive calls. Cut-off read from the data, not from the text of the source: active = growth inhibition above about 70%; inactive = the rest.

Legend:
[1] = NCI Yeast Anticancer Drug Screen. Data for the rad50 strain (AID 155);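 note: 0% = growth of vehicle-only cultures of the same strain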; details: S. cerevisiae rad50 strain growth inhibition, stronger effect = higher value
Summary of the method: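 Yeast carrying a defined DNA repair defect were exposed to test compounds, and growth was compared with vehicle-treated controls to give percent inhibition.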

[2] = NCI Yeast Anticancer Drug Screen. Data for the mec2-1 strain (AID 157); details: S. cerevisiae mec2-1 strain, stronger effect = higher value
Summary of the method: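 Yeast mec2-1 mutant treated with compound. Readout: growth inhibition vs vehicle controls.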

[3] = NCI Yeast Anticancer Drug Screen. Data for the sgs1 mgt1 strain (AID 161);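 note: 0% = growth of cultures given vehicle only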; details: S. cerevisiae sgs1 mgt1 strain, stronger effect = higher value
Summary of the method: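 Read-out: growth inhibition vs vehicle controls. Cells: mutant yeast strain deficient in DNA damage repair.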

[4] = NCI Yeast Anticancer Drug Screen. Data for the cln2 rad14 strain (AID 165);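 note: 0% = growth equal to vehicle treated cultures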; details: S. cerevisiae cln2 rad14 strain, stronger effect = higher value
Summary of the method: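 cln2 rad14 yeast strain; compound exposure; growth inhibition read vs vehicle controls.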

[5] = NCI Yeast Anticancer Drug Screen. Data for the bub3 strain (AID 167); details: S. cerevisiae bub3 mutant strain, stronger effect = higher value
Summary of the method: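 Compounds were applied to a genetically altered yeast strain carrying a cell-cycle control defect. Growth inhibition was scored against vehicle-treated controls.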

[6] = NCI Yeast Anticancer Drug Screen. Data for the mlh1 rad18 strain (AID 175); details: S. cerevisiae mlh1 rad18 strain growth inhibition, stronger effect = higher value
Summary of the method: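 Yeast w/ defined DNA-repair lesions; compound exposure; growth vs vehicle controls → % inhibition.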

[7] = at 5.0 µM (retest, dose inferred, filed as 0.5)
[8] = at 50.0 µM (retest, dose inferred, filed as 5.0)

Measured: growth inhibition

CC(C)(C)C(=O)OC12/C(=N/O)CCCCCC1c1ccccc12 (stereo not given)
active: [1]; [8] 88% | [1]; at 50.0 µM 81.8% | [2]; [8] 92% | [2]; at 50.0 µM 86% | [3]; [8] 89% | [3]; at 50.0 µM 81.2% | [4]; [8] 96% | [4]; at 50.0 µM 85.3% | [5]; [8] 93% | [5]; at 50.0 µM 84.2% | [6]; [8] 92% | [6]; at 50.0 µM 80.5%
inactive: [1]; [7] -17% | [2]; [7] 6% | [3]; [7] -12% | [4]; [7] 31% | [5]; [7] -9% | [6]; [7] 14%

O=C1CCC/C1=C\c1ccccc1
inactive: [1]; [7] 7% | [1]; [8] 15% | [1]; at 50.0 µM 3.05% | [2]; [7] 7% | [2]; [8] 5% | [2]; at 50.0 µM 7.6% | [3]; [7] 3% | [3]; [8] 6% | [3]; at 50.0 µM 1.4% | [4]; [7] -2% | [4]; [8] -13% | [4]; at 50.0 µM 49.3% | [5]; [7] -2% | [5]; [8] 5% | [5]; at 50.0 µM 6.1% | [6]; [7] 1% | [6]; [8] 4% | [6]; at 50.0 µM 2.2%

CC(=O)C1(C(C)=O)C2=C(C(=O)C(Cl)=C(Cl)C2=O)N2C=CC=CC21 (stereo not given)
active: [1]; [7] 85% | [1]; [8] 95% | [1]; at 50.0 µM 98.3% | [2]; [7] 81% | [2]; [8] 97% | [2]; at 50.0 µM 98.5% | [3]; [7] 78% | [3]; [8] 97% | [3]; at 50.0 µM 98.3% | [4]; [8] 95% | [4]; at 50.0 µM 96.8% | [5]; [7] 91% | [5]; [8] 97% | [5]; at 50.0 µM 98.3% | [6]; [7] 92% | [6]; [8] 96% | [6]; at 50.0 µM 98.2%
inactive: [4]; [7] 40%

COc1ccc2c(c1)[n+]([O-])c(-c1ccc(Cl)c(Cl)c1)c(N)[n+]2[O-]
active: [1]; [8] 98% | [1]; at 50.0 µM 99.5% | [2]; [8] 99% | [2]; at 50.0 µM 99.5% | [3]; [8] 99% | [3]; at 50.0 µM 99.7% | [4]; [8] 98% | [4]; at 50.0 µM 99.3% | [5]; [7] 76% | [5]; [8] 99% | [5]; at 50.0 µM 99.6% | [6]; [7] 71% | [6]; [8] 99% | [6]; at 50.0 µM 99.4%
inactive: [1]; [7] 23% | [2]; [7] 26% | [3]; [7] 29% | [4]; [7] 38%

CCCCCCCCCCCCCCNCCN
inactive: [1]; [7] 23% | [1]; [8] 29% | [2]; [7] 46% | [2]; [8] 33% | [3]; [7] 53% | [4]; [7] 27% | [6]; [7] 25% | [6]; [8] 29%
active: [1]; at 50.0 µM 88.1% | [2]; at 50.0 µM 91% | [3]; [8] 97% | [3]; at 50.0 µM 92.5% | [4]; [8] 97% | [4]; at 50.0 µM 88.7% | [5]; [7] 84% | [5]; [8] 96% | [5]; at 50.0 µM 89.5% | [6]; at 50.0 µM 88.5%

CN(C)CCCC(=O)OCC[N+](C)(C)C
inactive: [1]; [7] -2% | [1]; [8] 4% | [1]; at 50.0 µM -39.2% | [2]; [7] -4% | [2]; [8] 6% | [2]; at 50.0 µM -8.5% | [3]; [7] -4% | [3]; [8] -2% | [3]; at 50.0 µM -11.2% | [4]; [7] -14% | [4]; [8] -3% | [4]; at 50.0 µM 64.3% | [5]; [7] -1% | [5]; [8] 5% | [5]; at 50.0 µM 14.2% | [6]; [7] -4% | [6]; [8] 5% | [6]; at 50.0 µM -12.5%

CCC(C)COC(=O)c1ccc([N+](=O)[O-])cc1 (stereo not given)
inactive: [1]; [7] -4% | [1]; [8] 10% | [1]; at 50.0 µM 50% | [2]; [7] -4% | [2]; [8] 2% | [2]; at 50.0 µM 16.4% | [3]; [7] -1% | [3]; [8] 7% | [4]; [7] -3% | [4]; [8] -9% | [4]; at 50.0 µM -2.15% | [5]; [7] -6% | [5]; [8] -6% | [6]; [7] -4% | [6]; [8] 5%
active: [3]; at 50.0 µM 72.8% | [5]; at 50.0 µM 80.2% | [6]; at 50.0 µM 89.3%

CC12CCc3ccccc3C1=Nc1ccccc12 (stereo not given)
inactive: [1]; [7] -3% | [2]; [7] 2% | [3]; [7] 8% | [3]; at 50.0 µM 58.2% | [4]; [7] -12% | [4]; [8] -20% | [4]; at 50.0 µM -11.1% | [5]; [7] 12% | [6]; [7] -3% | [6]; at 50.0 µM 55.5%
active: [1]; [8] 78% | [1]; at 50.0 µM 78.7% | [2]; [8] 89% | [2]; at 50.0 µM 73.2% | [3]; [8] 82% | [5]; [8] 90% | [5]; at 50.0 µM 88.7% | [6]; [8] 72%

O=c1nc(N2CCCC2)nc(N2CCCC2)s1
inactive: [1]; [7] -16% | [1]; [8] -8% | [1]; at 50.0 µM -11.4% | [2]; [7] 4% | [2]; [8] -14% | [2]; at 50.0 µM 0.8% | [3]; [7] -1% | [3]; [8] -11% | [3]; at 50.0 µM -9.25% | [4]; [7] 14% | [4]; [8] -5% | [4]; at 50.0 µM -38.6% | [5]; [7] -7% | [5]; [8] -10% | [5]; at 50.0 µM -4.15% | [6]; [7] 14% | [6]; [8] -1% | [6]; at 50.0 µM 7.45%

OC1CCN(c2c3ccccc3nc3ccccc23)CC1
active: [1]; [8] 85% | [3]; [8] 94% | [6]; [8] 81%
inactive: [1]; [7] 21% | [1]; at 50.0 µM 12.2% | [2]; [7] 7% | [2]; [8] 67% | [2]; at 50.0 µM 11.4% | [3]; [7] 32% | [3]; at 50.0 µM 2.65% | [4]; [7] 24% | [4]; [8] 23% | [4]; at 50.0 µM 37.4% | [5]; [7] 1% | [5]; [8] 19% | [5]; at 50.0 µM 5.55% | [6]; [7] 8% | [6]; at 50.0 µM 15%
